# Screens deposited in PubChem BioAssay by National Center for Advancing Translational Sciences (NCATS).
# Vaccinia mCherry = vaccinia inhibition (mCherry reporter) | Vaccinia virus mCherry reporter infection, fluorescence | Potency, µM (series often up to 36.5 µM), actives largely listed as inhibitors | actives 0.63% (n = 310,000) | AID 720579; calls by dose curve; tested in A549 cells; further: nearly all actives have a fitted effect of over 35% in size
# FMDV inh = foot and mouth disease virus antiviral activity; FMDV antiviral cell-based qHTS; Potency, µM (series often up to 57.9 µM), hits mostly inhibitors; actives 1.2% (n = 410,000); calls by dose curve; tested in HEK293T cells; further: read-out not given here; nearly all actives have a fitted effect of over 45% in size
# HCV inhibitor = HCV inhibition. Huh7.5.1 HCVcc-Cre infection, luciferase reporter, 44 h. Potency, µM (series often up to 41.8 µM), usual class: inhibitors. actives 3.4% (n = 340,000). AID 651820; active means well fitted inhibition curve with a large enough effect; inconclusive means small, poorly fitted or top-dose-only effect, or another doubt; inactive means no such curve, though single readings can be large or run the other way
#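 1,000 cells/well; 4 h culture; + compound; + HCVcc-Cre (~0.5 moi); 44 h; luciferase substrate, RT 15 min; read 15 sec.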
# Vaccinia Venus = vaccinia inhibition (Venus reporter); Vaccinia virus Venus reporter expression, fluorescence; Potency, µM (titrated, usually from 36.5 µM), actives largely listed as inhibitors; actives 0.46% (n = 330,000); AID 720580; calls by dose curve; tested in A549 cells; further: nearly all actives have a fitted effect of over 30% in size
# HCMV inh = inhibitors of human cytomegalovirus; HFF cells, HCMV-luciferase reporter, 72 h; active compounds read low; activity change, negative = inhibition, % at 57.5 µM; actives 4.5% (n = 410,000); AID 1259415; in the data active means activity change below about -60%; inconclusive means no clear call, values can overlap the other calls; inactive means above about -39%
#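 Luciferase read-out from HCMV-luciferase-infected HFFs (MOI 1 PFU/cell) 72 h post infection at 37C; compounds added after 16 h cell attachment; activity normalized between buffer-only basal and Salinomycin (10uM) inhibitor controls.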
# Hits are given with their value; . = inactive; ? = inconclusive; / = no result given; [ ] = remark or other dose. This is a sample that favours compounds with a hit; in the whole collection about 7.3% have one here.
SMILES,Vaccinia mCherry,FMDV inh,HCV inhibitor,Vaccinia Venus,HCMV inh
COc1ccc(CNC(=O)c2ccc3nc(CCc4ccccc4)oc3c2)c(OC)c1,.,.,/,.,.
CCCCc1n[nH]c2c1C(=O)CC(C)(C)C2,/,.,.,.,-85
O=C(c1ccco1)N1CCC2(CCN(Cc3ccccc3)CC2)CC1,/,.,/,/,/
CCc1ccc(C(c2ccccc2)c2c(C)[nH]c3ccccc23)s1 (stereo not drawn),.,.,/,.,-62
CCOc1ccc(CCNC(=O)c2sc3nc4n(c(=O)c3c2C)CCC4)cc1,.[7.34 µM],.,.,.[7.34 µM],.
CCOc1ccc(CCNC(=O)c2cc3cccc4c3n2CCS4)cc1,.,.,/,.,?
Cc1ccc(-c2nc3ncccc3o2)cc1NC(=O)c1ccc(-c2cccc(Cl)c2C)o1,?,?,/,?,.
O=C(NC(=S)Nc1nc(-c2ccccc2)cs1)c1cccnc1,?,.,.,.,.
CSC[C@H]1CN(CCc2ccccc2)C(=O)[C@@H]1CC(=O)Nc1ccccc1,.,.,/,.,.
CC1(C)CC(N2CCCCC2)=CC(=[N+]2CCCCC2)C1,.,?,?,.,-95
Oc1ccc(C[C@H]2CNC(=S)N2CC2CCCN2C[C@H](Cc2ccc(O)cc2)N2C[C@H](Cc3ccccc3)N(CCc3ccccc3)C2=S)cc1 (stereo partly drawn),?,.,4.47µM,?,.
Clc1ccc(CSc2nnc(NC3=NCCCCC3)s2)cc1,/,.,?,?,-66.5
Cc1ccc(CNS(=O)(=O)c2cn(C)c(=O)n(C)c2=O)cc1,.,.,/,.,.
CCOc1cccc(N2CCN(CCNC(=O)Nc3ccc(C)cc3)CC2)c1C,/,?,13µM,/,.
O=C1Nc2ccccc2S/C1=C/c1cccs1,.,.,6.31µM,?,.
S=c1[nH]nc(-c2cc(-c3ccccc3)n[nH]2)n1/N=C/c1ccc(Br)s1,.,?,.,.,.
COC(=O)CCCn1cc(CN2CC(N3CCN(Cc4cccc(C)c4)CC3)CS2(=O)=O)nn1 (stereo not drawn),.,.,/,.,.
COCCN1C(=O)CCC1(C)c1nnnn1-c1c(C)cccc1C (stereo not drawn),.,.,/,.,.
O=C(/C=C/[C@H]1O[C@@H](n2ccc(=O)[nH]c2=O)[C@H](O)[C@@H]1O)N1CCN(CCc2ccccc2)CC1,.,.,/,.,.
CCNC(=O)C1(C)CCN(C(=O)c2ccccc2F)C1 (stereo not drawn),.,.,/,.,-98
COc1ccc(CNc2ncnc3c2[nH]c2ccccc23)cc1,.[7.34 µM],?,5µM,.[7.34 µM],-72
CCOc1cccc(C(=O)NC(=S)Nc2ccc(Cl)cc2C(=O)O)c1,.,.,.,.,-60.2
COc1ccc(/C=N/NC(=O)CCSc2nc3ccccc3s2)cc1OC,/,.,10µM,/,.
CCOC(=O)C1CCCN(CC(=O)Nc2ccc(C(=O)Nc3ccccc3OC)cc2)C1 (stereo not drawn),.,.,11µM,.,.
CCNc1ncc2nc(-c3ccc(F)cc3)c(=O)n(CCC#N)c2n1,/,.,/,/,/
SMILES,Vaccinia mCherry,FMDV inh,HCV inhibitor,Vaccinia Venus,HCMV inh
CC(SCc1ccccc1)C(=O)N/N=C/c1ccc(OCC(=O)NCc2ccco2)cc1 (stereo not drawn),.,13µM,11µM,?,.
CCCCCCN(C(=O)CCl)c1ccccc1,/,20µM,5.01µM,/,-99.5
Cc1ccc(C)c(NC(=O)CN(C)C(=O)[C@@H](NC(N)=O)C(C)C)c1,.,.,.,.,.
COc1ccc2cc3cc(C(=O)N4CCN(c5ccccn5)CC4)oc3nc2c1,/,.,.,/,.
FC(F)(F)c1cc(Cl)c2nc(-c3ccco3)c(Cc3ccccc3C(F)(F)F)n2c1,.,?,/,.,-66.0
CC1(C(=O)O)CCCN1C(=O)c1cccc(C(F)(F)F)c1 (stereo not drawn),.,.,/,.,.
COc1ccc(S(=O)(=O)Nc2ccc3c(c2)n(C)c(=O)n3C)cc1F,.,.,?,.,.
O=C(c1ccccc1F)N1CCCC(N2CCN(Cc3ccc4c(c3)OCO4)CC2)C1 (stereo not drawn),.,.,/,.,.
Cc1nc(NCc2ccco2)c2c(C)c(C)sc2n1,/,?,10µM,/,-105
COc1ccc(/C=C2/CSC/C(=C/c3ccc(OC)c(OC)c3)C2=O)cc1OC,2.5µM,3.5µM,?,?,-101
Cn1cnc(S(=O)(=O)N2CCCC(c3cc(C(=O)Nc4ccc(F)c(Cl)c4)no3)C2)c1 (stereo not drawn),.,.,/,.,.
COc1ccc(C2CCCN2CC(O)COc2ccccc2C(C)C)cc1 (stereo not drawn),?,.,?,.,?
COC(=O)c1cn([C@@H]2C[C@@H](C(=O)Nc3cccc(SC)c3)N(C3CCCCCC3)C2)nn1,.,.,/,.,/
N#Cc1c(Cl)nsc1NC(=O)c1ccccc1,/,.,14.1µM,/,-99.9
O=C(CCCCCn1c(=O)[nH]c2ccccc2c1=O)NCCCN1CCN(c2ccccc2F)CC1,.,?,13µM,.,.
COc1ccc(CC(=O)Nc2cccc(-c3nnc(-c4ccccc4)o3)c2)cc1OC,11µM,/,6.3µM,?,?
O=C(CSCC(=O)N1CCN(c2ccccc2)CC1)Nc1nc(-c2ccc(Cl)s2)cs1,?,.,6.3µM,?,.
CCC(CC)N=C1NS(=O)(=O)c2cc([N+](=O)[O-])ccc21,13µM,.,.,?,.
O=C(CSc1ccccc1)OCC(=O)N1CCN(C(=O)c2ccco2)CC1,/,.,.,/,.
CCOc1ccc(-n2c(=O)c3c4c(sc3n(CC(=O)NC(C)CC)c2=O)CCCC4)cc1 (stereo not drawn),.,.,/,.,.
CC1CCCCN1CCCNC(=O)c1ccc2c(=O)n(CCc3ccccc3)c(=O)[nH]c2c1 (stereo not drawn),/,.,4µM,/,.
Cc1sc2nc3c4ccccc4c(NCc4ccco4)nn3c(=O)c2c1C,/,.,.,?,.
COC(=O)c1c(NC(=O)C(C)(C)C)sc2c1C(C(=O)OC)CC2 (stereo not drawn),.,.,?,.,.
COc1ccc(OCCSc2ccc(S(=O)(=O)N3CCCC3)cn2)cc1,/,?,11µM,/,.
CCOC(=O)[C@]12CCC=C1N(Cc1ccc(Cl)cc1Cl)C(=O)[C@H](CC(=O)N1CCN(C(=O)c3ccco3)CC1)C2,.,.,/,.,.
SMILES,Vaccinia mCherry,FMDV inh,HCV inhibitor,Vaccinia Venus,HCMV inh
COc1ccc(NS(=O)(=O)c2ccc3c(c2)Cc2ccccc2-3)cn1,.,/,2.8µM,.,.
COc1cc(CN2CCC(C(=O)NC(c3ccc(F)cc3)c3ncccc3C)CC2)cc(OC)c1 (stereo not drawn),.,.,/,.,.
O=C(Cc1cccs1)N[C@@H]1c2ccccc2CC[C@H]1OCc1ccccc1,.,.,.,.,-99.3
CCOc1ccc(/C=C/c2ccc3ccccc3[n+]2C)cc1OCC,.,/,/,.,/
Cc1cc(C)c(C#N)c(SCc2c(F)cccc2[N+](=O)[O-])n1,.,.,?,.,.
Nc1ccccc1C(=O)NNC1=C(C(=O)C(F)(F)F)CCC1,.[7.34 µM],.,?,.[7.34 µM],-85.0
CCC(COC)Oc1cc(NCc2ccccc2)c2ncn(C(C)C)c2c1 (stereo not drawn),.,.,11.2µM,?,.
O=C(CN1C(=O)/C(=C/c2ccccc2F)Sc2ccccc21)NCCCN1CCOCC1,/,.,?,/,?
O=C(CCl)Nc1ccc(Oc2cnc3ccccc3n2)cc1,/,20µM,?,/,-104
